Assay results reported in PubChem BioAssay AID463173 (ICCB-Longwood Screening Facility, Harvard Medical School, 2010).
Screen size: about 52,000 compounds; about 4,300 (8.3%) were called active. The sample holds actives, similar compounds and a random draw of the others, so the mix is not that of the screen. Unmarked numbers belong to inactive results. Cut-off read from the data, not from the text of the source: active = survival mostly below about 52% (no sharp cut-off); inactive = mostly above about 56%.

What follows are compounds tested on DeltatarO mutant (assay: S. aureus survival, RN4220 and DeltatarO strains – OD600, teichoic acid synthesis inhibitors, primary screen (AID 463173)). Conditions: S. aureus RN4220 wild type/DeltatarO growth, OD600, 18 h, active compounds read low, screened at 18.75 µg/mL (by protocol).

Row | SMILES | survival
1 | CC(C)CCSc1nnc2n(-c3ccccc3)c(=O)c3c4c(sc3n12)CC(C)CC4 (stereo not drawn) | 70%
2 | CCCN(C(=O)Nc1cn(CC(C)C)c(=O)c2ccccc12)c1ccc(F)cc1 | 82%
3 | Cc1ccccc1C(=O)n1nc(-c2ccco2)nc1NCc1ccc(Cl)cc1 | 80%
4 | CCOC(=O)c1ccc(Nc2nc3ccccc3n3c(C)nnc23)cc1 | 67%
5 | COc1cc(NC(=O)Cn2ccn(-c3cc(C)cc(C)c3)c(=O)c2=O)cc(OC)c1 | 71%
6 | O=C(Nc1cccc(OC(=O)c2ccco2)c1)c1ccccc1 | 58%
7 | COc1ccc(C(=O)Nc2nc3n(n2)C(c2ccc(F)cc2)C=C(c2ccc(Cl)cc2)N3)cc1 (stereo not drawn) | 54%
8 | CSc1ccc(CNC(=O)c2ccc3c(c2)N(C)C(=O)C2CCCCN32)cc1 (stereo not drawn) | 92%
9 | COc1ccc(N2CCN(S(=O)(=O)c3ccc(CC(C)C)cc3)CC2)cc1 | 56% (active)
10 | Cc1cc2c(cc1S(=O)(=O)N(C)CC(=O)Nc1ccc(C#N)cc1)OCC(=O)N2 | 76%
11 | CCCc1nn2c(=O)cc(COC(=O)c3cccc(NC(=O)CCc4ccccc4)c3)nc2s1 | 131%
12 | CCC(CC)C(=O)N1CCN(Cc2ccccc2)CC1 | 94%
13 | COc1ccc(NC(=O)CCSc2nc(-c3ccco3)cc(C(F)(F)F)n2)cc1OC | 50%
14 | Cc1cccc(CCNC(=O)c2cc3c(s2)-c2c(C)cccc2OC3)c1 | 83%
15 | O=C(c1cc2ccccc2oc1=O)N(Cc1ccc(F)cc1)C1CC1 | 88%
16 | COc1cc(OC)cc(C(=O)Nc2ccc3oc(-c4ccc(Cl)cc4)nc3c2)c1 | 50% (active)
17 | CCc1cccc(NC(=O)CSc2ncc3c(n2)-c2ccccc2N(CC)S3(=O)=O)c1 | 101%
18 | CC(C)(C)C1CCc2nc(NC(=O)Cc3ccccc3)sc2C1 (stereo not drawn) | 19% (active)
19 | CC(=O)c1ccc(N2C(=O)N(CC(=O)c3ccc(F)cc3)c3ccccc3S2(=O)=O)cc1 | 102%
20 | CN1CCN(C(CNC(=O)C(=O)Nc2cccc(Cl)c2)c2ccc3c(c2)OCO3)CC1 (stereo not drawn) | 86%
21 | O=C(NC1CSCC1=O)c1ccccc1 (stereo not drawn) | 69%
22 | CC1CCN(S(=O)(=O)c2ccc3c(c2)CCN3)CC1 | 102%
23 | COCCCNC(=O)c1ccc2c(c1)nc(C)n2-c1cccc(C)c1 | 69%
24 | COc1ccc(CNC(=O)C(C)n2ccc3cc(S(=O)(=O)N4CCCC4)ccc32)cc1OC (stereo not drawn) | 85%

Row | SMILES | survival
25 | COc1nnc(-c2ccc(N3CCCCC3)c(NC(=O)c3ccccc3)c2)c2ccccc12 | 0% (active)
26 | Cc1ccc(-c2nnc(Nc3ccc(O)cc3)c3ccccc23)cc1S(=O)(=O)N1CCCCC1 | 104%
27 | CC1(C)OC2C(CO)OC(n3ncc(=O)[nH]c3=O)C2O1 (stereo not drawn) | 86%
28 | COc1ccc(NC(=O)c2cnc(Nc3ccc(C)c(Cl)c3)c3ccccc23)cc1OC | 51%
29 | CCOc1ccc(CCNC(=O)CCn2c(=O)c3cccn3c3ccc(F)cc32)cc1 | 50%
30 | Cn1cc(C(=O)Nc2ccc(C#N)cc2)c2ccccc2c1=O | 63%
31 | CCSc1ncc(Cl)c(C(=O)Nc2sc3c(c2C(=O)NCCCOC)CCCC3)n1 | 108%
32 | COc1cc(C2NC(=O)NC(C)=C2C(=O)Nc2cc(C)cc(C)c2)ccc1O (stereo not drawn) | 38% (active)
33 | COc1cccc(C2CC(=O)N(c3ccc(F)cc3)C3=C2C(=O)OC3)c1OC (stereo not drawn) | 75%
34 | CCN(Cc1ccccc1)Cc1c(O)ccc2oc(C)c(C(=O)Nc3ccc(C)cc3C)c12 | 33% (active)
35 | CCn1cc(C(=O)NCCc2ccc(Cl)cc2)c(=O)c2cc(S(=O)(=O)N3CCc4ccccc4C3)ccc21 | 54% (active)
36 | COc1cccc(Cn2nnc3c(=O)[nH]c(C4CCCN(C(=O)c5ccc(C)cc5)C4)nc32)c1 (stereo not drawn) | 90%
37 | CCC(C)c1ccc(OCC(=O)Nc2cccc3ccc(C)nc23)cc1 (stereo not drawn) | -3% (active)
38 | CCCS(=O)(=O)NCCc1sc2nc(-c3ccc(Cl)cc3)nn2c1C | 70%
39 | CN(C)S(=O)(=O)N1CCC(n2c(C(F)(F)F)nc3cccnc32)CC1 | 94%
40 | CCN(CC)CCNC(=O)C(=O)NCC(c1cccnc1)N1CCN(c2ccc(F)cc2)CC1 (stereo not drawn) | 79%
41 | Fc1ccc(CN2CCc3nc(N4CCN(c5ccccc5F)CC4)ncc3C2)c(F)c1 | 77%
42 | Cc1ccccc1-c1noc(CSc2nc(-c3ccc(F)cc3)cc(=O)[nH]2)n1 | 37% (active)
43 | COc1ccc(-c2cc(C(F)(F)F)nc(NCCc3ccccc3)n2)cc1OC | 63%
44 | Cc1nnc(NC(=O)CSc2nccn2Cc2ccc(Cl)cc2)s1 | 112%
45 | CC(=O)Nc1ccc(C(=O)CSc2nnc3scc(-c4ccccc4)n23)cc1 | 89%
46 | Cc1cc(C)c2c(=O)cc(C(=O)Nc3ccc(S(=O)(=O)Nc4nc(C)cc(C)n4)cc3)oc2c1 | 103%
47 | CC1CCCCN1C(=O)CSc1nc(-c2ccccc2)no1 (stereo not drawn) | 83%
48 | Cc1ccc(CNc2nc(-c3ccco3)nn2S(=O)(=O)c2ccc3ccccc3c2)cc1 | 115%

Row | SMILES | survival
49 | COc1ccccc1-c1nc2c(c(SCC(=O)Nc3ccccc3F)n1)Cc1c(CO)cnc(C)c1O2 | 88%
50 | COC(=O)c1ccc([C@@H]2Nc3c(OC)ccc(C)c3[C@@H]3C=CC[C@@H]32)cc1 | 49%
51 | COc1cccc(-c2nc3c(C#N)c[nH]n3c2NC2CCC(C)CC2)c1 (stereo not drawn) | 29% (active)
52 | COCCCNC(=O)CCCN1C(=O)CCn2nc(-c3cccn3C)cc21 | 97%
53 | O=C(Nc1cccc(C(F)(F)F)c1)C1CCN(S(=O)(=O)c2cccc3nsnc23)CC1 | 81%
54 | COc1ccc(-c2nc(CSCC(=O)N3CCN(c4ccccc4F)CC3)c(C)o2)cc1 | 35% (active)
55 | CCOC(=O)c1cccc(NC(=O)c2cn(-c3cccc(OC)c3)c(=O)c3ccccc23)c1 | 60%
56 | Cc1ccc(-n2c(=O)c3c(c4cc(C)ccc4n3C)n(Cc3ccc(F)cc3)c2=O)cc1 | 116%
57 | COc1cccc(N2CCN(c3ncc4c(n3)CCN(Cc3ccc(Br)cc3)C4)CC2)c1 | 79%
58 | CC(=O)Nc1nonc1-c1nnc(SCC(=O)Nc2cccc(C)c2C)n1-c1ccccc1 | 61%
59 | Nc1ncc(S(=O)(=O)NCc2ccccc2)cn1 | 70%
60 | CCSc1oc(-c2ccc(F)cc2)nc1S(=O)(=O)c1ccc(C)cc1 | 45%
61 | CC(=O)Nc1nonc1-c1nnc(SCc2ccc(Cl)cc2)n1C | 42% (active)
62 | CCC1SC(C)C/C(=N\O)C1C (stereo not drawn) | 105%
63 | CCOC(=O)c1sc(NC(=O)/C=C/c2ccc(C(C)C)cc2)c(C(=O)OCC)c1C | 52%
64 | Cc1oc(-c2ccccc2)nc1Cn1c(=O)cc(-c2ccccc2)c2c(C)nn(C)c21 | 92%
65 | Cc1cc(NC(=O)C(C)(C)Oc2ccc(Cl)cc2)cc(-c2nc3ncccc3o2)c1O | 82%
66 | Cc1cc(C)c(NC(=O)C2CCN(c3nc4ccccc4[nH]3)CC2)c(C)c1 | 102%
67 | N#C/C(=C\c1ccc(Cl)cc1)c1nc2ccccc2[nH]1 | 57%
68 | CC(=O)N1CCCc2cc(S(=O)(=O)N(CCN(C)C)Cc3ccccc3)ccc21 | 102%
69 | COc1ccc(CCNS(=O)(=O)c2ccc(N3CCCCS3(=O)=O)cc2)cc1OC | 69%
70 | CC(C)Oc1ccc(CNC(=O)c2ccc(Cn3c(=O)c4cccn4c4cccnc43)cc2)cc1 | 55%
71 | Cc1ccc(C)c(N2CCN(C3=C(c4ccccc4)C(=O)c4ccccc43)CC2)c1 | 100%
72 | COc1cccc(N2CCN(C(=O)C3CCC(CNS(=O)(=O)c4ccc(Br)s4)CC3)CC2)c1 (stereo not drawn) | 78%

Row | SMILES | survival
73 | CC(=O)N1CCCC1c1nc2ccccc2n1Cc1ccc(F)cc1 (stereo not drawn) | 85%
74 | Cc1cc(C)cc(NC(=O)C(=O)NCC(c2cccnc2)N2CCOCC2)c1 (stereo not drawn) | 107%
75 | COc1cc2c(cc1OC)C(COc1ccc(C(C)C)cc1)N(C(=O)COc1ccccc1)CC2 (stereo not drawn) | 101%
76 | Cc1ccc(/C=C/c2onc(C)c2S(=O)(=O)N2CCC(C(=O)Nc3cc(C)ccc3C)CC2)cc1 | 78%
77 | Cc1ccc2nc(NC(=O)CSc3nccn3Cc3ccccc3)sc2c1 | 37% (active)
78 | CCOc1ccc(-c2cc(C(=O)OC)on2)cc1 | 55%
79 | Cc1cc(C)c(O)c(N)c1 | 39% (active)
80 | Cc1cccc(-c2c3c(nc4ncnn24)-c2ccccc2C3=O)c1 | 74%
81 | COc1ccc(-c2nc3ccc(NS(=O)(=O)c4ccccc4)cc3o2)cc1 | 36% (active)
82 | O=S(=O)(c1ccc(Cl)cc1)c1nnn2c1nc(NC1CCCCC1)c1sccc12 | 41%
83 | COc1ccc(NC(=O)c2csnn2)cc1Cl | 86%
84 | CCCc1ccc(C2Sc3ccccc3NC3=C2C(=O)c2ccccc23)cc1 (stereo not drawn) | 94%
85 | COc1ccc(NC(=O)c2cnn(-c3ccc(C)cc3)c2-n2cccc2)cc1Cl | 69%
86 | COc1ccccc1CNc1ncnc2c1c(-c1ccccc1)cn2-c1ccc(Br)cc1 | 80%
87 | CCOCCc1nn2c(=O)cc(COC(=O)C(CC)c3ccccc3)nc2s1 (stereo not drawn) | 55%
88 | CCOc1ccc(C(=O)NCCc2csc(-c3cccnc3)n2)cc1 | 81%
89 | O=C(NCCc1ccc(Cl)cc1)c1ccc2c(c1)N(Cc1ccc(F)cc1Cl)C(=O)CS2 | 49%
90 | COc1ccc(-c2noc(CSc3nc4ccccc4[nH]3)n2)cc1 | 51%
91 | COc1ccc(CNc2nc3ccccc3c3nc(-c4ccccc4)nn23)cc1 | 35% (active)
92 | CC(C)(C)OC(=O)N1CCC(c2c(C(=O)NCCN3CCOCC3)cnn2-c2ccc(F)cc2)CC1 | 73%
93 | COc1cc(OC)c(Nc2nc3ccccc3nc2-n2nc(C)cc2C)cc1Cl | 97%
